Measured values published in the supplement of paper PMC11417369.
± gives the standard deviation of the averaged measurements. The full ranking holds about 25,000 sequences; the median of “ln(normalized median fluorescence intensity)” is about 7.9, and the highest 2% start at about 11. This excerpt belongs to a sample that is enriched for the highest values.

The sequences below were run on PfAP2-I AP2 domain 3 (GST-tagged) (assay: gcPBM binding intensity (ln(normalized median fluorescence intensity)); higher = stronger DNA binding).
Procedure, shortened: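 An Agilent 4 × 180k array of primer-extended double-stranded 36-bp intergenic genomic probes, with negative controls, was incubated for 1 h with GST-tagged P. falciparum DNA-binding domains expressed in E. coli. Alexa488 anti-GST antibody detected bound protein, scanned at 488 nm. Binding intensity is the highest Masliner-normalised natural-log median intensity across replicate spots of either probe orientation.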

“TTAACATAAATATATACACACCAATGATGGCATTTA [CACACA_site4952]” and “TATATATTCATGTGTACACACAAAAAAAAATAAAGT [CACACA_site2207]” are within error of each other in “gcPBM binding intensity (ln)” value: 7.51 ± 0.52 for the first, 8.41 ± 0.65 for the second.

Compared with “TTGTATGCTTCCCGACTACATTATGCCATAAATGTA [TGCATGCA_negctrl_site136]”, “AGTGCATACATGAATTGTACTTTAAAATAAATTCTA [XGTACX_site8156]” is higher in “gcPBM binding intensity (ln)” value: 7.92 ± 0.49 for the first, 9.7 ± 0.52 for the second.

Going from “TAAATATATTTCATGACATGCAACTTGTTTTTTTGT [TGCATGCA_site456]” to “TTCTTATTTGTACTAGTGCAATAGAAAATAAATAAA [GTGCAC_site9731]”, the “gcPBM binding intensity (ln)” value rises from 7.63 ± 0.7 to 10.9 ± 0.49.

TAAAATTTGTACATAGTGCAATTTTTTTTTTTTTTT and “TTTTTTCTTAAAATTTGTACATAGTGCAATTTTTTT [XGTACX_site5509]” are within error of each other in “gcPBM binding intensity (ln)” value: 9.81 ± 0.099 for the first, 9.5 ± 0.69 for the second.

“TATTTTACATCTTCTCACATTTTATCACTTTTTAAA [CACACA_negctrl_site330]” and “ATTATTATAGATATAACACACATAATTACATACTTA [CACACA_site6837]” are within error of each other in “gcPBM binding intensity (ln)” value: 8.08 ± 0.45 for the first, 7.97 ± 0.14 for the second.

First: TTATATAATTTAATAGTGCAATTATATTAATTTTTC
Second: ATATATATTATATAAGTGCATAATATTCTTTCTTTT
The “gcPBM binding intensity (ln)” value of the first is lower: 9.82 ± 0.42 for the first, 10.5 ± 0.25 for the second.

First: ATTTTCTTTTCCATAGTGCAATATAATTATCCATCA [GTGCAC_site9547]
Second: GATAGACACGTGCACACATGCAATACTTTATTCAGT [TGCATGCA_site778]
The “gcPBM binding intensity (ln)” value of the first is higher: 11.3 ± 0.39 for the first, 10.1 ± 0.32 for the second.

First: ATTTGATAGACACATGCACACATGCAATACTTTATT [CACACA_site5633]
Second: TTTAATTTGATAGACACATGCACACGTGCAATACTT [TGCATGCA_site777]
The “gcPBM binding intensity (ln)” value of the first is lower: 8.81 ± 0.77 for the first, 10.95 ± 0.021 for the second.

First: CATTATCATGTTTTTTGTACTCATAATAAAAAGCAG [XGTACX_site2056]
Second: AAAATCTAATATAATGCACACATAAAAAAAAATCAA [CACACA_site9211]
The “gcPBM binding intensity (ln)” value of the first is lower: 8.03 ± 0.21 for the first, 10.9 ± 0.59 for the second.

“AATCTAATATAATGCACACATAAAAAAAAAATCAAA [CACACA_site2714]” and “AATCTAATATAATGCACACATAAAAAAAAATCAAAC [CACACA_site3633]” are within error of each other in “gcPBM binding intensity (ln)” value: 10.7 ± 0.74 for the first, 11.1 ± 0.94 for the second.

Going from “AAAATCTAATATAATGCACACATAAAAAAAAAATCA [CACACA_site8871]” to “ATAATAAAATAAATCACACATAATATAATGTAATAT [CACACA_site6144]”, the “gcPBM binding intensity (ln)” value falls from 11 ± 0.68 to 7.54 ± 0.54.

First: TATCAAAATAAATGCACACAAATTGCACATATCTAT [CACACA_site1097]
Second: TAGATATATAAATACACACACATACACAAAAAAAAA [CACACA_site7652]
The “gcPBM binding intensity (ln)” value of the first is higher: 10.3 ± 0.11 for the first, 8.21 ± 0.45 for the second.

In the case of “AAATATATATAAAACTCACACATTATCTTATAACCA [CACACA_site5268]”, the “gcPBM binding intensity (ln)” value is reported as 7.83 ± 0.23.
